Reference: ChEMBL document CHEMBL3988442, “University of Dundee, Small-Polar-MMV Screening Library” (2021)

molecular target: AMP-activated protein kinase, AMPK (Homo sapiens) (UniProt P54646+O43741+P54619+Q9UGJ0+Q9Y478+Q13131+Q9UGI9); test: AMP-dependent Kinase enzyme assay. An in vitro enzyme assay that detects ADP turnover that is directly proportional to AMPK activity. This uses naive AMPK that is activated during the assay with MK-8722; type: functional; parameters: scale not given: direction of the effect not stated beside the values; details: 30 µM

Compound	Percent Effect [%]
CC(=O)N1CCCN(C(=O)NCCc2cc(Cl)cc(Cl)c2)CC1	10.6
CC(NC(=O)NCCCN(C)S(C)(=O)=O)c1ccncc1 (stereo not drawn)	5.26
COc1cc(C(=O)N2CCC(c3n[nH]c(C4CC4)n3)CC2)ccc1C	6.11
Cc1cc2n(n1)CC(CNCc1cnn(-c3ccccc3)c1)CN2 (stereo not drawn)	-10.4
Cc1nc(O)cc(C2CCN(Cc3cccc(F)c3F)C2)n1 (stereo not drawn)	-0.666
CCn1ccnc1CN1CCN(Cc2ccc(C#N)cc2)CC1	-10.9
O=C(CC1CCCC1)N1CCCC1c1nc(O)cc(-c2ccccn2)n1 (stereo not drawn)	1.3
CC(C)NC(=O)c1ccc2c(c1)nc1n2CCN(C(C)C)C1	2.97
CN(C)C(=O)CC1CC2(CCNCC2)c2cc(F)ccc21 (stereo not drawn)	8.49
COc1cccc(COCC(=O)N2CCCC(c3cc(C)[nH]n3)C2)c1 (stereo not drawn)	-9.62
Cc1ccccc1C(=O)N1CCOC2(CNCCOC2)C1 (stereo not drawn)	-1.58
CC(C)n1ccnc1CN1CCCN(C(=O)COC2CCCC2)CC1	6.6
OC[C@H]1CC[C@]2(CC1)CN(Cc1ccccc1F)Cc1ccccc1O2	15.1
Cc1nc(CN2C[C@@H]3CN(C(=O)c4cnccn4)C[C@@H]3C2)cs1	0.106
c1ccc(-c2noc(CNC3CCc4ncnn4C3)n2)nc1 (stereo not drawn)	-0.412
CCN1CC(C(=O)NC(C)(C)CNC(=O)OC(C)(C)C)CC1=O (stereo not drawn)	-1.21
CC(Cn1cccn1)NC(=O)Nc1ccc(F)cc1 (stereo not drawn)	-0.867
Cc1nc2cc(O)nn2c(C)c1CCC(=O)N(C)Cc1cscn1	-470
CCc1ncc(CNC2CC(=O)N(CCc3cccc(Cl)c3)C2)cn1 (stereo not drawn)	-3.73
CC(C)n1c(C2CCCN(CCS(C)(=O)=O)C2)nc2ccccc21 (stereo not drawn)	1.95

Compound	Percent Effect [%]
O=C(Cc1ccc2c(c1)OCCO2)N1CCCC(n2cccn2)C1 (stereo not drawn)	13.7
Cc1nc(C)n(C2CCCN(C(=O)c3sccc3C3CC3)C2)n1 (stereo not drawn)	-0.568
Cc1ccc2c(n1)N(CCn1cccn1)CCN(C(=O)CC1CC1)C2	-9.57
Cc1nc(CNC(C)c2ccc(OCC(=O)NC3CC3)cc2)cs1 (stereo not drawn)	-0.957
CN(CCC#N)C(=O)CCOc1cccc(F)c1	0.343
COc1cccc(CNC(=O)CN2CCCCC2Cn2cccn2)c1 (stereo not drawn)	2.66
CN1CC(=O)N(c2cnn(C)c2)CC12CCN(Cc1nccn1C)C2 (stereo not drawn)	4.05
COc1ncccc1NC(=O)N1CCC(CN2CCOCC2)CC1	-10.3
CC(=O)NC(C)(C)C(=O)Nc1ncc(Cc2ccc(C)c(F)c2)s1	1.18
Cc1cccc(COC[C@]23COC[C@H]2CN(C(=O)c2ccsc2)C3)n1	1.58
COCc1noc(C2(c3ccc(OC)cc3)CCOCC2)n1	0.468
CC(=O)Nc1cccc(C(=O)Nc2cnc3n2CCCC3)c1	-0.344
O=C(NCCOc1ccc2c(c1)OCO2)C1CC(=O)N(CC2CC2)C1 (stereo not drawn)	1.65
CN(C)c1cncc(C2CCN(CCO)CC2)n1	5.42
COc1ccc(OCC(=O)NS(=O)(=O)c2cc(F)ccc2F)cc1	5.69
Cc1nn(C)c(N(C)C)c1CNCc1cccnc1-n1cncn1	1.44
COc1ccc(CN2C[C@@H]3COC[C@]3(COc3cccnc3)C2)cc1	3.5
O=C(NCCN1CCC(c2cccs2)CC1)c1ccccc1C(F)(F)F	0.699
Cc1nc(CN2CCCC(N(C)Cc3c(C)noc3C)C2)no1 (stereo not drawn)	-0.475

molecular target: Sialic acid-binding Ig-like lectin 9 (Homo sapiens) (UniProt Q9Y336); test: Hs-Siglec9 ALPHAscreen SOP 20170721; parameters: scale not given: direction of the effect not stated beside the values; details: 10 µM
Sequence (Q9Y336 whole entry): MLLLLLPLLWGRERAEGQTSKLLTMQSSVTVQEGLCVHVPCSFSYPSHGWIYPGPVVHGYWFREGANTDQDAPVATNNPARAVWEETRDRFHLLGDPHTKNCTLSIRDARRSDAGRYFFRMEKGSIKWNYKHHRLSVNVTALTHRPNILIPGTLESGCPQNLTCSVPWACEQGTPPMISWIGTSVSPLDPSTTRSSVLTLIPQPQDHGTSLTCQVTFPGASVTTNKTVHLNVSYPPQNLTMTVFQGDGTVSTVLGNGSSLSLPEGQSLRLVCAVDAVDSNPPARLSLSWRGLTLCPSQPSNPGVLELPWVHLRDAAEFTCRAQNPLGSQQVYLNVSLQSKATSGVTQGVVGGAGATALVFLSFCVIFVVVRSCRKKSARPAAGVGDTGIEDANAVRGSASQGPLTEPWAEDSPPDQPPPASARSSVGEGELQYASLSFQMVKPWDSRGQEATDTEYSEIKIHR

Compound	Percent Effect [%]
CC(=O)N1CCCN(C(=O)NCCc2cc(Cl)cc(Cl)c2)CC1	0.0308
CC(NC(=O)NCCCN(C)S(C)(=O)=O)c1ccncc1 (stereo not drawn)	-2.69
COc1cc(C(=O)N2CCC(c3n[nH]c(C4CC4)n3)CC2)ccc1C	-3.19
Cc1cc2n(n1)CC(CNCc1cnn(-c3ccccc3)c1)CN2 (stereo not drawn)	1.3
Cc1nc(O)cc(C2CCN(Cc3cccc(F)c3F)C2)n1 (stereo not drawn)	-0.896
CCn1ccnc1CN1CCN(Cc2ccc(C#N)cc2)CC1	-5.15
O=C(CC1CCCC1)N1CCCC1c1nc(O)cc(-c2ccccn2)n1 (stereo not drawn)	16.7
CC(C)NC(=O)c1ccc2c(c1)nc1n2CCN(C(C)C)C1	4.16
CN(C)C(=O)CC1CC2(CCNCC2)c2cc(F)ccc21 (stereo not drawn)	-3.96
COc1cccc(COCC(=O)N2CCCC(c3cc(C)[nH]n3)C2)c1 (stereo not drawn)	3.3
Cc1ccccc1C(=O)N1CCOC2(CNCCOC2)C1 (stereo not drawn)	2.44
CC(C)n1ccnc1CN1CCCN(C(=O)COC2CCCC2)CC1	4.27
OC[C@H]1CC[C@]2(CC1)CN(Cc1ccccc1F)Cc1ccccc1O2	6.64
Cc1nc(CN2C[C@@H]3CN(C(=O)c4cnccn4)C[C@@H]3C2)cs1	5.75
c1ccc(-c2noc(CNC3CCc4ncnn4C3)n2)nc1 (stereo not drawn)	1.92
CCN1CC(C(=O)NC(C)(C)CNC(=O)OC(C)(C)C)CC1=O (stereo not drawn)	20.7
CC(Cn1cccn1)NC(=O)Nc1ccc(F)cc1 (stereo not drawn)	-4.43
Cc1nc2cc(O)nn2c(C)c1CCC(=O)N(C)Cc1cscn1	-2.99
CCc1ncc(CNC2CC(=O)N(CCc3cccc(Cl)c3)C2)cn1 (stereo not drawn)	5.67
CC(C)n1c(C2CCCN(CCS(C)(=O)=O)C2)nc2ccccc21 (stereo not drawn)	-0.0156

Compound	Percent Effect [%]
O=C(Cc1ccc2c(c1)OCCO2)N1CCCC(n2cccn2)C1 (stereo not drawn)	-3.29
Cc1nc(C)n(C2CCCN(C(=O)c3sccc3C3CC3)C2)n1 (stereo not drawn)	-3.81
Cc1ccc2c(n1)N(CCn1cccn1)CCN(C(=O)CC1CC1)C2	3.09
Cc1nc(CNC(C)c2ccc(OCC(=O)NC3CC3)cc2)cs1 (stereo not drawn)	-2.32
CN(CCC#N)C(=O)CCOc1cccc(F)c1	-8.13
COc1cccc(CNC(=O)CN2CCCCC2Cn2cccn2)c1 (stereo not drawn)	13
CN1CC(=O)N(c2cnn(C)c2)CC12CCN(Cc1nccn1C)C2 (stereo not drawn)	7.48
COc1ncccc1NC(=O)N1CCC(CN2CCOCC2)CC1	11.1
CC(=O)NC(C)(C)C(=O)Nc1ncc(Cc2ccc(C)c(F)c2)s1	3.12
Cc1cccc(COC[C@]23COC[C@H]2CN(C(=O)c2ccsc2)C3)n1	0.368
COCc1noc(C2(c3ccc(OC)cc3)CCOCC2)n1	6.74
CC(=O)Nc1cccc(C(=O)Nc2cnc3n2CCCC3)c1	0.164
O=C(NCCOc1ccc2c(c1)OCO2)C1CC(=O)N(CC2CC2)C1 (stereo not drawn)	-9.9
CN(C)c1cncc(C2CCN(CCO)CC2)n1	-1.62
COc1ccc(OCC(=O)NS(=O)(=O)c2cc(F)ccc2F)cc1	-4.95
Cc1nn(C)c(N(C)C)c1CNCc1cccnc1-n1cncn1	1.22
COc1ccc(CN2C[C@@H]3COC[C@]3(COc3cccnc3)C2)cc1	-0.202
O=C(NCCN1CCC(c2cccs2)CC1)c1ccccc1C(F)(F)F	8.89
Cc1nc(CN2CCCC(N(C)Cc3c(C)noc3C)C2)no1 (stereo not drawn)	-1.55
